Laboratory results taken from PubChem BioAssay AID1626 (SRMLSC, 2009).
About 2,000 (0.91%) of roughly 220,000 compounds were called active. Another 2% or so got no clear call; they are omitted. The list is a sample of the results. Measured potencies and affinities stand elsewhere. Values without a mark were called inactive. Cut-off read from the data, not from the text of the source: inconclusive = inhibition above about 80% without an active follow-up result; inactive = below that; test concentration not stated here.

Assay: M. tuberculosis H37Rv growth inhibitors, H37Rv strain (AID 1626);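 note: bacteria incubated seven days before Alamar blue readout; 0% = bacteria only wells and 100% = bacteria with antibiotic wells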
Details: active compounds read high, concentration not given here

| Compound | inhibition |
| --- | --- |
| C=CCNC(=O)c1ccc2c(c1)S(=O)(=O)c1ccccc1C2=O | -9.32% |
| COc1cc(C(=O)N2CCN(c3ccccc3)CC2)c([N+](=O)[O-])cc1OC | 3.88% |
| CN(C)c1ccc(CC(=O)c2nc3ccccc3s2)cc1 | -5.99% |
| CCCSc1nnc(NC(=O)Nc2ccc(F)cc2)s1 | 17% |
| O=C(NCC1CCCN(Cc2cccc(C(F)(F)F)c2)C1)c1ccc(F)cc1 (stereo unspecified) | -2.43% |
| Cn1cc(/C=C(\C#N)C(=O)Nc2ncc(Cc3cccc(Cl)c3)s2)c2ccccc21 | 4.07% |
| Cn1cc(/C=C(\C#N)C(=O)Nc2ncc(Cc3ccc(Cl)cc3)s2)c2ccccc21 | 1.97% |
| COC(C/C=C/[C@H](O)[C@H](C)OCc1ccccc1)OC | -0.67% |
| O=c1[nH]c(O)c(N=Nc2ccc([N+](=O)[O-])cc2)c(=O)[nH]1 | -0.55% |
| O=[N+]([O-])c1ccc(N=Nc2ccc(O)cc2O)cc1 | 5.58% |
| COC(=O)CCC(=O)N1CCc2cc(S(=O)(=O)N3CCN(c4ccccc4Cl)CC3)ccc21 | 3.32% |
| CN(C)c1ccc(C(=S)N2CCCCC2)cc1Br | 6.15% |
| O=[N+]([O-])c1nn(-c2cccc(Cl)c2)n(O)c1=NCc1cccnc1 | 6.16% |
| Cc1cccc(N=c2c([N+](=O)[O-])nn(-c3ccc(Cl)cc3)n2O)c1 | 36.6% |
| Cc1ccc(CN=c2c([N+](=O)[O-])nn(-c3cccc(C)c3)n2O)cc1 | -1.44% |
| Cc1cc(C)cc(N=c2c([N+](=O)[O-])nn(-c3ccc(Cl)cc3)n2O)c1 | 48.3% |
| O=C(CCC1CCCN(Cc2ccc3c(c2)OCCO3)C1)NCc1ccccc1F (stereo unspecified) | -11.3% |
| CCCNC(=O)NC(=O)CSc1ccc2c(c1)OCCO2 | 5.15% |
| O=C(Nc1cc(C(F)(F)F)ccc1Cl)C1CCN(c2nnc(-n3cccc3)s2)CC1 | -3.21% |
| O=C(C1CCN(c2nnc(-n3cccc3)s2)CC1)N1CCOCC1 | 0.74% |
| O=C(NCCCN1CCc2ccccc2C1)C1CCN(c2nnc(-n3cccc3)s2)CC1 | -4.77% |
| O=C(C1CCCN(c2nnc(-n3cccc3)s2)C1)N1CCN(c2ccccc2)CC1 (stereo unspecified) | 63.1% |
| COc1ccc(CN2C(=O)NC(=O)/C(=C\c3ccco3)C2=O)cc1 | -5.87% |
| O=C(O)c1cc([N+](=O)[O-])cc2c1nnn2O | -1.94% |

| Compound | inhibition |
| --- | --- |
| COc1cc(C(=O)Nc2ccc3c(c2)OCCO3)ccc1OC(C)C | -2.6% |
| CCOC(=O)c1ccc(N/C=C\C(=O)c2cccc(OC)c2)cc1 | 94.8% |
| CCOc1ccccc1N/C=C/C(=O)C(C)(C)C | 4.06% |
| COc1ccc(N/C=C/C(=O)c2ccc(OC)c(OC)c2)cc1 | 47% |
| COc1ccccc1Oc1ccc(N/C=C/C(=O)C(C)(C)C)cc1 | -4.81% |
| CCOC(=O)c1ccc(NC(=O)Nc2ccc(OC)c(OC)c2)cc1 | -4.38% |
| Cc1ccc(N/C=C/C(=O)C(C)(C)C)c(O)c1 | -0.76% |
| COc1cccc(Oc2ccc(N/C=C/C(=O)C(C)(C)C)cc2)c1 | 1.22% |
| COc1ccccc1N(C(=O)c1snc(C(N)=O)c1N)C(C(=O)NCCC(C)C)c1ccco1 (stereo unspecified) | -1.7% |
| COc1ccc(C(=O)NC(=O)Nc2ncccc2C)cc1 | -9.06% |
| O=C(N/N=C1\C(=O)c2cccc3cccc1c23)c1ccc(O)cc1 | 20.7% |
| N#C/C(=C\c1c(Cl)cccc1Cl)c1nn(-c2ccccc2)c(-n2cccc2)c1C#N | -1.88% |
| O=S(=O)(NCc1cccnc1)c1ccc(Cl)c(Cl)c1 | -0.1% |
| CCOC(=O)c1c(-c2ccccc2)csc1NC(=O)CSc1nncs1 | 4.86% |
| CCN(CC)C(=O)C(=O)c1cccn1-c1cccc(Cl)c1C#N | -4.03% |
| CC(=O)c1c(C)[nH]c(C(=O)NCCc2cccc(C)c2)c1C | 3.77% |
| CCn1c(COc2ccccc2)nc2ccccc21 | -0.43% |
| O=C(Cc1csc(-c2ccccc2)n1)NCc1cccs1 | 2.64% |
| COc1ccccc1C(=O)OCc1c(F)cccc1Cl | -0.9% |
| CCOC(=O)c1ccc(N/C=C/C(=O)c2ccco2)cc1 | 76.7% |
| CCOC(=O)c1ccc(N/C=C/C(=O)c2ccc(OC)cc2)cc1 | 77.2% |
| COC(=O)c1ccc(N/C=C/C(=O)c2ccc(OC)c(OC)c2)cc1 | 36.6% |
| COc1ccc(C(=O)/C=C/Nc2ccc(NC(C)=O)cc2)cc1OC | 0.63% |
| O=C(Nc1ccc(F)cc1F)c1cccnc1 | -2.1% |

| Compound | inhibition |
| --- | --- |
| O=C(NCCCCNC(=O)c1ccc(Br)s1)c1ccc(Br)s1 | -1.39% |
| CCOc1ccc(NC(=O)c2ccccc2OCC(=O)c2ccccc2)cc1 | 4% |
| COc1ccccc1-c1nnc(SCC(=O)N2CCOCC2)n1-c1ccccc1 | 1.2% |
| COCCn1c(C)cc(C(=O)CSc2nc(C)nc3sc4c(c23)CCC4)c1C | -2.28% |
| O=C(NCC(=O)N1CCC(N2CCCCC2)CC1)C1CCCCC1 | -10.3% |
| CC(C)(C)c1nnc2sc(SCC(=O)N3CCc4ccccc43)nn2c1=O | 1.69% |
| CCS(=O)(=O)N1CCN(C2Cc3ccccc3C2)CC1 | -4.5% |
| Cc1cc(Cl)ccc1OCCCC(N)=O | -0.81% |
| O=C(O)CCCC(=O)Nc1ccc(Cl)c(Cl)c1 | -7.53% |
| COc1ccc(NC(=O)COC(=O)/C=C/C(=O)OCC(=O)Nc2ccc(OC)c(Cl)c2)cc1Cl | -1.96% |
| O=C(COC(=O)CCCOc1ccc(Cl)cc1Cl)Nc1cccc(Cl)c1 | 6.33% |
| Cc1cc(Cl)ccc1OCCCC(=O)NN | -1.79% |
| COc1ccc(NC(=O)COC(=O)CCCOc2ccc(Cl)cc2Cl)cc1 | 12.7% |
| COC(=O)CCC(=O)Nc1ccc(Cl)c(Cl)c1 | -2.69% |
| CCOC(=O)/C=C/C(=O)OCC(=O)Nc1ccc(OC)c(Cl)c1 | 3.02% |
| COc1ccc(CNC(=O)CS(=O)Cc2nc(-c3ccccc3C)oc2C)cc1 (stereo unspecified) | 7.5% |
| COc1ccc(/C=N/NC(=O)c2ccc(CN3c4cccc5cccc(c45)S3(=O)=O)cc2)cc1 | 0.99% |
| CCOC(=O)c1sc(NC(=O)CCCCl)nc1C | 6.92% |
| CC(C)Cn1c(N)c(C(=O)COC(=O)C2CCCCC2)c(=O)n(C)c1=O | -2.8% |
| Cc1cc(NC(=O)COC(=O)c2ccc(S(=O)(=O)N3CCCC3)cc2)no1 | 5.16% |
| CN(c1ccccc1C(=O)NC1CC2CCC1C2)S(=O)(=O)c1ccccc1 (stereo unspecified) | 5.72% |
| CC1CCCC/C1=N\NC(=S)Nc1cccnc1 (stereo unspecified) | -2.62% |
| COc1ccccc1CNC(=O)CN(C)CC(=O)Nc1cccc(F)c1 | -0.48% |
| COc1ccc(NC(=O)CN(C)CC(=O)Nc2ccccc2SC)cc1Cl | -0.42% |

| Compound | inhibition |
| --- | --- |
| CCCCOc1ccc(C(C)NC(=O)C2CCCN(S(=O)(=O)CC)C2)cc1 (stereo unspecified) | -2.95% |
| CCC(=NCCO)c1c(O)n(C2CCCCC2)c(=O)[nH]c1=O | 3.46% |
| CCOC(=O)c1cnc2ccc(C)cc2c1Nc1ccc(N2CCOCC2)cc1 | 0.42% |
| CCOC(=O)c1cnc2ccc(C(=O)OC)cc2c1Nc1ccc(C(=O)O)cc1 | -2.69% |
| O=C(O)c1cc(-n2cccc2)ccc1N1CCOCC1 | -4.7% |
| COc1ccccc1NC(=S)NC1CCCCCC1 | -4.57% |
| CN(C)/C=C(/C(=O)c1ccccc1)n1cncn1 | -12.5% |
| Cc1nn(C)c(C)c1/C=C(/C(=O)C(C)(C)C)n1cncn1 | -5.89% |
| Cn1cnc([N+](=O)[O-])c1Oc1ccc2ccccc2c1 | 13.9% |
| CCS(=O)(=O)c1c([N+](=O)[O-])ncn1C | 76.2% |
| Cn1cnc([N+](=O)[O-])c1Cl | 0.19% |
| Cc1cccc(Sc2c([N+](=O)[O-])ncn2C)c1 | 4.79% |
| Cc1cccc(C(=O)N=c2c(C#N)cc3c(=O)n4cccc(C)c4nc3n2Cc2ccco2)c1 | -8.85% |
| CCN(C(=O)COC(=O)c1cc(S(=O)(=O)Nc2c(C)n(C)n(-c3ccccc3)c2=O)ccc1Cl)C1CCCCC1 | -3.86% |
| Cc1cccc(NC(=O)CCOc2ccccc2)c1 | -1.8% |
| Cc1cc(C)n(-c2nc(-c3ccccc3)cs2)n1 | 4.34% |
| O=C(CNC(=O)c1ccco1)OCc1ccc(C(=O)c2ccccc2)cc1 | 3.51% |
| Cc1ccc(C)c(CSCC(=O)NCc2cccs2)c1 | -7.19% |
| Cc1cccc(N2CCN(Cc3ccoc3)CC2)c1C | 2.81% |
| Cc1cc(C)n(-c2nc(NCCCN(C)C)c3c4c(sc3n2)CCCC4)n1 | 17.3% |
| Cc1cc(C)n(-c2nc(SCC(=O)Nc3nccs3)c3c4c(sc3n2)COC(C)(C)C4)n1 | 23.3% |
| Cc1cc(C)n(-c2nc(SCC(=O)O)c3c4c(sc3n2)CCCC4)n1 | 63.1% |
| Cc1cc(C)n(-c2nc(SCCN(C)C)c3c4c(sc3n2)COC(C)(C)C4)n1 | 14.6% |
| CC1(C)Cc2c(sc3nc(SCC(=O)O)[nH]c(=O)c23)CO1 | -1.16% |
